The results in this text go back to PubChem BioAssay.

The assay deals with Torsin-1A-interacting protein 2 (Homo sapiens) (UniProt Q8NFQ8). The assay can be described thus: LULL1 binders on small-molecule microarray, primary screen, cell lysate, human LULL1 lysate, 635/667 nm fluorescence (AID 1092).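 Further: probe is lysate of COS7 cells overexpressing human LULL1; score merges per-feature 667 nm fluorescence with signal-to-noise.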 The note with it: hLULL1 lysate binding, 635 nm fluorescence, higher = more signal.
Torsin-1A-interacting protein 2 (Homo sapiens), sequence (Q8NFQ8 whole entry, looked up): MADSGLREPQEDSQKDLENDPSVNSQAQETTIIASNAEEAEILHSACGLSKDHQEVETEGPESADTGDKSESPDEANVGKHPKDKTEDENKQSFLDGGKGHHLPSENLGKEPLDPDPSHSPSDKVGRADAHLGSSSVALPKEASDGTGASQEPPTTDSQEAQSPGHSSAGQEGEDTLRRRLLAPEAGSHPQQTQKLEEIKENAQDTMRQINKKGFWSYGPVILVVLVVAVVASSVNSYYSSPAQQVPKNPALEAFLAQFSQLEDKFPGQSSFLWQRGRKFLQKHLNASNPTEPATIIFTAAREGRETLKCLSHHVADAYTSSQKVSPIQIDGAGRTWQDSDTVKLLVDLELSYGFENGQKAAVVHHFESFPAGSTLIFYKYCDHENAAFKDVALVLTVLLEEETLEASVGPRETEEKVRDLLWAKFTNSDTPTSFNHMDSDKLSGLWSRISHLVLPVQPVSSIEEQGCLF
`CC1CC/C=C\[C@H]2OC34C=CCN(C(C)(C)C)C(=O)[C@H]3N(CCCCCO)C(=O)[C@@H]4C2C(=O)O1` (stereo not given in full) came in with a composite z-score of -0.0626.
The compound `COc1cc(NN2C(C(O)c3cc(OC)c(OC)c(OC)c3)C=CC3C(=O)N(C)C(=O)C32)cc(OC)c1OC` (stereo not given) yielded a composite z-score of 3.37.
To `[N-]=[N+]=NCc1ccccc1[C@H]1OC(c2ccc(OCCCO)cc2)=N[C@@]1(Cc1ccccc1N=[N+]=[N-])C(=O)NCC(O)CO` (stereo not given in full) belongs 3.52.
In turn, `C=C(COC)/C(=C/C[C@H](OC(=O)c1ccncc1)c1ccccc1OCCO)c1cc(C(=O)OC)ccc1OC` came in with a composite z-score of 2.65.
With `CC(C)=C1C(=O)C(c2ccccc2)=C2CN3C(=O)N(CCc4ccccc4)C(=O)[C@]3(Cc3ccc(C(F)(F)F)cc3)[C@H]21` the figure was 2.45.
With `NCCCCCCNC(=O)[C@@H]1C[C@@H]2C(=O)N[C@@H](CCCCN)C(=O)N2[C@@H]1c1ccc(O)cc1` the figure was 2.47; with `CC(C)[Si](C#CCCCC#N)(O[C@H](c1ccccc1)c1cn(Cc2ccccc2)nn1)C(C)C`, 0.573.
With `CC(C)c1ccc(NN2C(C(O)c3ccc(C#N)cc3)C=CC3C(=O)N(c4ccccc4)C(=O)C32)cc1` (stereo not given) the figure was 3.36; with `COC(=O)[C@]1(CCS(=O)(=O)c2ccccc2)N=C(c2ccc(OCCCO)cc2)O[C@@H]1c1ccccc1N=[N+]=[N-]`, 3.23; with `C=C[C@H](C)[C@H](OC(=O)Nc1ccc(SC)cc1)c1ccc(OCCO)cc1`, 1.53.
On to `Cc1ccc(S[C@]2(C(=O)NCC(F)(F)F)CC(=O)N(Cc3cc(C(F)(F)F)cc(C(F)(F)F)c3)[C@@H]2c2ccc(CO)cc2)cc1`, for which the composite z-score came to 1.79.
With `O=C1OCCC=C[C@H]2OC34C=CCN(c5ccc6ccccc6c5)C(=O)[C@H]3N(CCCO)C(=O)[C@@H]4C12` (stereo not given in full) the figure was -0.939.
With `O=C1O[C@H](c2ccccc2)[C@H](c2ccccc2)N2[C@H]1[C@@H](C(=O)O)[C@]1(C(=O)Nc3ccc(C#CCCO)cc31)[C@H]2c1ccccc1OCCO` the figure was 2.97; with `COC(=O)[C@@]1(Cc2ccc(F)cc2)[C@H]2c3cc(C(=O)N4CCCC4)n(CCc4c[nH]c5ccccc45)c3C[C@H]2CN1C(=O)c1ccccc1`, 3.42; with `[N-]=[N+]=Nc1ccccc1C[C@]1(C(=O)N2CCOCC2)COC(c2ccc(OCCCO)cc2)=N1`, 3.51.
With `C=CCN1C(=O)[C@]2(CCC(=O)OC(C)(C)C)N=C(c3ccc(OCCCO)cc3)O[C@@H]2c2ccccc21` the figure was 2.02.
`O=C1OCCC=C[C@H]2OC34C=CCN(Cn5nnc6ccccc65)C(=O)[C@H]3N(CCCO)C(=O)[C@@H]4C12` (stereo not given in full) gave a composite z-score of -1.7.
To `COCCOC(=O)N1C(=O)[C@@]2(c3ccccc31)[C@H](c1ccc(O)cc1)N1[C@H](c3ccccc3)[C@H](c3ccccc3)OC(=O)[C@H]1[C@@H]2C(=O)N1CCN(c2ncccn2)CC1` belongs 2.78; to `Cc1ccc(S[C@]2(C(=O)NCC(F)(F)F)CC(=O)N(Cc3cc(C(F)(F)F)cc(C(F)(F)F)c3)[C@@H]2c2ccc(CO)cc2I)cc1`, -0.0923.
With `C#CCN([C@@H](Cc1ccccc1)C(=O)OC)[C@@H](/C=C/C1CC1)[C@H](O)Cc1ccccc1` the figure was 0.209.
To `CC(C)C(CO)N1C(=O)[C@@H]2[C@H]3C(=O)OCC=C[C@H]3OC23C=CCN(c2ccc(Cl)cc2)C(=O)[C@@H]13` (stereo not given in full) belongs -0.0004; to `COC(=O)[C@@]1(Cc2ccc(F)cc2)[C@H]2c3cc(C(=O)N4CCCC4)n(Cc4ccc(C)c(F)c4F)c3C[C@H]2CN1C(=O)c1ccccc1`, 0.919; to `COc1ccccc1CN1C(=O)c2ccccc2[C@](Cc2ccccc2I)(C(=O)O)[C@@H]1c1ccc(CO)cc1`, 2.45.
With `COc1ccc([C@H]2OC[C@@H]3C[C@H](Cc4ccccc4)C(=O)N32)cc1`, the composite z-score came to 0.449.
To `COCCOC(=O)N1C(=O)[C@@]2(c3cc(C#CC4(O)CCCCCC4)ccc31)[C@H](c1ccc(O)cc1)N1[C@H](c3ccccc3)[C@H](c3ccccc3)OC(=O)[C@H]1[C@@H]2C(=O)N1CCN(c2ncccn2)CC1` belongs 2.57; to `CCCC1(C(=O)OC)C=C2C(=C(C)C(=O)C2C)CN1` (stereo not given), 0.941; to `COc1cc(NN2C(C(O)c3ccco3)C=CC3C(=O)N(C)C(=O)C32)cc(OC)c1OC` (stereo not given), 0.873.
With `CCCNC(=O)[C@@H]1c2ccccc2C(=O)N(Cc2ccc(OC(F)(F)F)cc2)[C@H]1c1ccc(CO)cc1` the figure was 2.12; with `C=CC[C@@H](OC(=O)Nc1ccc(OC)cc1)c1ccc(O)c(F)c1`, 2.09.
With `CCCC[C@@H](O)C1=C(COC)C[C@H]2C(=O)N(Cc3ccccc3)C(=O)[C@H]2[C@H]1CO` the figure was 0.113.
